# In PubChem BioAssay (EPA / NIEHS):
# The source made the active and inactive calls. The calls were made as follows: active = hit-call score of the fitted dose curve at least 0.9, where 1 is the maximum; inactive = score below 0.9.
# Read-out: ABC Transporter (ABCB1), ABCB1 (gene 5243)
# Assay: LTEA_HepaRG_ABCB1: Life Technologies and Expression Analysis (LTEA) Assay for ABC Transporter (ABCB1) using HepaRG (AID 2283460)
# Details: mRNA level, 48 h; actives raise or lower the signal
# Description: LTEA_HepaRG is a cell based, multiplexed-readout assay that uses HepaRG, a human liver cell line, with measurements taken at 48 hours after chemical dosing on a 96-well plate.LTEA_HepaRG_ABCB1 is one of 102 assay component(s) measured in the LTEA HepaRG cell culture assay. It is a marker of Steatosis/NR mediated transport.Data from the assay component LTEA_HepaRG_ABCB1 was analyzed into 1 endpoint. This assay endpoint, LTEA_HepaRG_ABCB1, was analyzed with bidirectional fitting relative to DMSO as the negative control and baseline of activity. Using a type of inducible reporter, measures of mRNA induction for gain or loss-of-signal activity can be used to understand regulation of transcription factor activity. To generalize the intended target to other relatable targets, this assay endpoint is annotated to the transporter intended target family, where the subfamily is ABC transporter.
# A total of 1060 chemcials from the ToxCast library were tested in eight-point concentration-response experiments. Cell culture and cytotoxicity assays were conducted at Thermo Fisher Scientific's Custom Services facility (Madison, WI). A single lot of human HepaRG cells (Thermo Fisher Scientific, Frederick, MD) was used for the cell culture experiments. 96-well format collagen type I coated plates of human HepaRG cells were prepared using established methods. Briefly, cryopreserved HepaRG cells were thawed, plated at a density of approximately 100,000 cells/well in HepaRG Thaw, Plate, and General Purpose media (HPRG770, Thermo Fisher Scientific), and incubated for 48 hours. 0.5% DMSO was selected as vehicle control to balance the requisite need of DMSO in HepaRG cultures to maintain differentiation (for example, baseline metabolism, proportions of hepatocytes vs. cholangiocytes), while enabling further hepatic receptor pathway activation (for example, PXR and CAR) in response to chemical exposure. 48 hours after plating, the culture medium was replaced with HepaRG Serum-Free Incudtion Media. Cells were exposed to each test chemical in duplicate and maintained in CO2 incubators for another 48 hours. Chemical plates were thawed to room temperature and 200x concentrations of treatment groups were prepared. 8-point conentration-reponse curves were made with the highest exposure at 100 uM, followed by half-log dilutions, all in 0.5% DMSO. Each test plate contained variouse controls, induction positive controls (1mM phenobarbital), cytotoxicity positive controls ([…] aflatoxin B1), vehicle controls (0.5% DMSO), and total lysis controls (0.5% DMSO). Cell morphology images were taken using an Essen IncuCyte FLR automated microscope, with six 96-well plates imaged in about 24 minutes. Images were captured and exported and JPEG files. Spent culture media was transfered to black-well plates for the LDH assay, and remaining media was sorted at -80 C for later use. Cells were treated with RLT buffer and frozen until shipped for gene expression analysis. Total RNA was isolated from the cell suspension in 75 uL of Buffer RLT (Qiagen, Germantown, MD 20874) by Quintiles/Expression Analysis (Durham, NC) using a custom isolation procedure. Total RNA from each plate well was transferred to a preamplification plate. Fluidigm's 96.96 Dynamic ArrayTM (Fluidigm, Amsterdam, the Netherlands) technology was used for gene expression analyses by quantitative reverse transcription polymerase chain reaction (qRT-PCR, performed by Quintiles/Expression Analysis, Durham, NC)89. Standard TaqManTM Assays (Applied Biosystems/ThermoFisher Scientific, Foster City, CA) were used to assess the expression of 93 genes selected based on their selectivity and sensitivity to important hepatic receptors known to be modulated by environmental chemicals; importance in human hepatocyte functionality; and hepatotoxicity. […]
Compound,AC50,outcome
CCCCC(CC)COP(=O)(OCC(CC)CCCC)OCC(CC)CCCC (stereo not given),8.5 µM (active),–
Cc1cc(SC2=C(O)C[C@@](CCc3ccc(N)cc3)(C(C)C)OC2=O)c(C(C)(C)C)cc1CO,2.44 µM (active),–
Nc1nc(Cl)nc2c1ncn2[C@H]1C[C@H](O)[C@@H](CO)O1,1.39 µM (active),–
CC1=C(C)S(=O)(=O)CCS1(=O)=O,50 µM (active),–
CCOCCOCCO,–,inactive
CCCCOC(=O)CCCCC(=O)OCCCC,–,inactive
NCCOCCOCCN,–,inactive
Cc1ccc(-c2cc(C(F)(F)F)nn2-c2ccc(S(N)(=O)=O)cc2)cc1,82.2 µM (active),–
CCCCCCC(CCCCCCCCCCC(=O)OCC(COC(C)=O)OC(C)=O)OC(C)=O (stereo not given),–,inactive
O=C(N[C@@H](c1ccccc1)[C@@H]1CCCCN1)c1cccc(C(F)(F)F)c1Cl,89.9 µM (active),–
CCCC(=O)O,–,inactive
O=C1c2c(O)cccc2Cc2cccc(O)c21,–,inactive
S=c1[nH]c2ccccc2s1,–,inactive
Cc1ccc(C(C)(C)C)c(O)c1,–,inactive
O=C1OC(c2ccc(O)cc2)(c2ccc(O)cc2)c2ccccc21,–,inactive
Cn1cnc2c1c(=O)[nH]c(=O)n2C,–,inactive
Cc1cc(Cc2ccc(N)c(C)c2)ccc1N,33.6 µM (active),–
Nc1nc(=S)c2[nH]cnc2[nH]1,10.3 µM (active),–
COc1ccc(C(=O)Nc2nc3ccccc3c(NCc3ccccc3)c2C#N)cc1,–,inactive
C/C=C/c1ccc(OC)cc1,–,inactive

Compound,AC50,outcome
OCC(CO)n1cnc(-c2ccc(F)cc2)c1-c1ccnc(Oc2ccccc2)n1,20 µM (active),–
O=C(Oc1ccccc1)c1cccc(C(=O)Oc2ccccc2)c1,–,inactive
CCCCCCCC(=O)OC,–,inactive
Cc1occc(=O)c1O,–,inactive
O=Cc1ccccc1C=O,–,inactive
C=CCCCCCCCCCCCC,–,inactive
O=[Si]=O,–,inactive
CC(=O)S[C@H](C(=O)N[C@H]1Cc2ccccc2[C@H]2CCC[C@@H](C(=O)O)N2C1=O)C(C)C,–,inactive
CN(C)C(=O)NC1(c2ccccc2)CCN(CC[C@@]2(c3ccc(F)c(F)c3)CN(C(=O)c3ccccc3)CCO2)CC1,1.86 µM (active),–
CCCCC(CC)COC(=O)CCCCCCCC(=O)OCC(CC)CCCC (stereo not given),–,inactive
CN(C)C(=O)NC1(c2ccccc2)CCN(CCC[C@]2(c3ccc(Cl)c(Cl)c3)CCCN(C(=O)c3ccccc3)C2)CC1,–,inactive
CC(=O)O[C@]1(C(C)=O)CC[C@H]2[C@@H]3C=C(Cl)C4=CC(=O)[C@@H]5C[C@@H]5[C@]4(C)[C@H]3CC[C@@]21C,–,inactive
CC(C)c1cccc(C(C)C)c1NC(=O)NS(=O)(=O)c1cc(C(C)(C)O)co1,6.65 µM (active),–
O=C1CCCCC1,–,inactive
CC(=O)O,–,inactive
NC=O,–,inactive
Oc1ccc(O)cc1,–,inactive
COC(=O)CCC(=O)OC,–,inactive
C/C=C/C=C/C(=O)O,–,inactive
CCCCCCCCCCCCCCCCO,–,inactive
